# According to publication PMC12820563, “FoxP3 forms a head-to-head dimer in vivo and stabilizes its multimerization on adjacent microsatellites”:
# Whole data set: some 16,000 sequences, median “rpm ratio (pull-down/input)” near 0.94, cut for the highest 2% near 1.7. The sample holds the highest values, similar sequences and a random draw of the others, so the mix is not that of the screen.
# Target: T1, MBP-FoxP1dN (Mus musculus, UniProt P58462 326-579)
# T1 sequence: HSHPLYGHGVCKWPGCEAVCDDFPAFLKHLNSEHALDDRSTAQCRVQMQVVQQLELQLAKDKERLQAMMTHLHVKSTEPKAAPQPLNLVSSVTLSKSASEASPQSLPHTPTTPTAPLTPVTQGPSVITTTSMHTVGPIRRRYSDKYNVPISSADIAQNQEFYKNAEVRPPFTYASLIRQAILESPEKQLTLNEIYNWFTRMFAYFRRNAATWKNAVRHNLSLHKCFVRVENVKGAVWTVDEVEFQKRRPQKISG
# Assay: PD-seq (MBP pull-down with sequencing); 20 mM Tris-HCl pH 7.5, 100 mM NaCl, 1.5 mM MgCl2, 0.4 uM protein, 0.1 uM dsDNA library, 30 min, room temperature, amylose pull-down; high values mean tight binding
# Settings: protein: recombinant; tags: His6-MBP; chain copies: 2; dsDNA, one strand shown
# Method in brief: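 Binding is the reads-per-million enrichment of pull-down relative to input, pooled across replicates. For this, 0.4 µM His6-MBP-tagged mouse FoxP3 or FoxP1 fragment lacking the N-terminus, made in E. coli, was incubated with 0.1 µM Klenow-filled double-stranded degenerate DNA library for 30 min at room temperature in Tris pH 7.5 buffer with NaCl and MgCl2. Complexes bound to amylose resin were washed three times before proteinase K released the DNA for PCR barcoding and Illumina sequencing.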
row,Sequence,binding signal
1,GATGATTGTTCTCCCAGCTGATGAATTTTGTTTCTCGAGTAAACAAATTTTCCTAATCTTTCTGTTCAAGCGCCATCTAC,1.71 RPM ratio (pull-down/input)
2,GATGATTGTTCTCCCAGCTGATGAATTATCAATATCGAGTAAACAAATTTTCCTAATCTTTCTGTTCAAGCGCCATCTAC,1.96 RPM ratio (pull-down/input)
3,GATGATTGTTCTCCCAGCTGATGAATTATATATTTCGAGTAAACAAATTTTCCTAATCTTTCTGTTCAAGCGCCATCTAC,1.06 RPM ratio (pull-down/input)
4,GATGATTGTTCTCCCAGCTGATGAATTAAAATATTCGAGTAAACAAATTTTCCTAATCTTTCTGTTCAAGCGCCATCTAC,1.1 RPM ratio (pull-down/input)
5,GATGATTGTTCTCCCAGCTGATGAATTCTTGCTGTCGAGTAAACAAATTTTCCTAATCTTTCTGTTCAAGCGCCATCTAC,1.45 RPM ratio (pull-down/input)
6,GATGATTGTTCTCCCAGCTGATGAATTCCAGGGTTCGAGTAAACAAATTTTCCTAATCTTTCTGTTCAAGCGCCATCTAC,0.729 RPM ratio (pull-down/input)
7,GATGATTGTTCTCCCAGCTGATGAATTGCAAAAATCGAGTAAACAAATTTTCCTAATCTTTCTGTTCAAGCGCCATCTAC,1.55 RPM ratio (pull-down/input)
8,GATGATTGTTCTCCCAGCTGATGAATTATTTTCATCGAGTAAACAAATTTTCCTAATCTTTCTGTTCAAGCGCCATCTAC,1.27 RPM ratio (pull-down/input)
9,GATGATTGTTCTCCCAGCTGATGAATTGACAACATCGAGTAAACAAATTTTCCTAATCTTTCTGTTCAAGCGCCATCTAC,2.29 RPM ratio (pull-down/input)
10,GATGATTGTTCTCCCAGCTGATGAATTCTTTGTTTCGAGTAAACAAATTTTCCTAATCTTTCTGTTCAAGCGCCATCTAC,1.23 RPM ratio (pull-down/input)
11,GATGATTGTTCTCCCAGCTGATGAATTTATGTCGTCGAGTAAACAAATTTTCCTAATCTTTCTGTTCAAGCGCCATCTAC,1.14 RPM ratio (pull-down/input)
12,GATGATTGTTCTCCCAGCTGATGAATTCCCGCCCTCGAGTAAACAAATTTTCCTAATCTTTCTGTTCAAGCGCCATCTAC,0.758 RPM ratio (pull-down/input)
13,GATGATTGTTCTCCCAGCTGATGAATTATTGTGATCGAGTAAACAAATTTTCCTAATCTTTCTGTTCAAGCGCCATCTAC,1.76 RPM ratio (pull-down/input)
14,GATGATTGTTCTCCCAGCTGATGAATTTGATTATTCGAGTAAACAAATTTTCCTAATCTTTCTGTTCAAGCGCCATCTAC,1.2 RPM ratio (pull-down/input)
15,GATGATTGTTCTCCCAGCTGATGAATTACCTACCTCGAGTAAACAAATTTTCCTAATCTTTCTGTTCAAGCGCCATCTAC,0.913 RPM ratio (pull-down/input)
16,GATGATTGTTCTCCCAGCTGATGAATTATTAATTTCGAGTAAACAAATTTTCCTAATCTTTCTGTTCAAGCGCCATCTAC,1.34 RPM ratio (pull-down/input)
17,GATGATTGTTCTCCCAGCTGATGAATTATTACGTTCGAGTAAACAAATTTTCCTAATCTTTCTGTTCAAGCGCCATCTAC,1.21 RPM ratio (pull-down/input)
18,GATGATTGTTCTCCCAGCTGATGAATTTGCCACCTCGAGTAAACAAATTTTCCTAATCTTTCTGTTCAAGCGCCATCTAC,0.982 RPM ratio (pull-down/input)
19,GATGATTGTTCTCCCAGCTGATGAATTATATCGATCGAGTAAACAAATTTTCCTAATCTTTCTGTTCAAGCGCCATCTAC,0.956 RPM ratio (pull-down/input)
20,GATGATTGTTCTCCCAGCTGATGAATTGGCCTTCTCGAGTAAACAAATTTTCCTAATCTTTCTGTTCAAGCGCCATCTAC,0.772 RPM ratio (pull-down/input)
21,GATGATTGTTCTCCCAGCTGATGAATTATGATTCTCGAGTAAACAAATTTTCCTAATCTTTCTGTTCAAGCGCCATCTAC,0.982 RPM ratio (pull-down/input)
22,GATGATTGTTCTCCCAGCTGATGAATTATCGTCGTCGAGTAAACAAATTTTCCTAATCTTTCTGTTCAAGCGCCATCTAC,0.884 RPM ratio (pull-down/input)
23,GATGATTGTTCTCCCAGCTGATGAATTCTGCCTGTCGAGTAAACAAATTTTCCTAATCTTTCTGTTCAAGCGCCATCTAC,0.791 RPM ratio (pull-down/input)
24,GATGATTGTTCTCCCAGCTGATGAATTAATGATGTCGAGTAAACAAATTTTCCTAATCTTTCTGTTCAAGCGCCATCTAC,1.2 RPM ratio (pull-down/input)

row,Sequence,binding signal
1,GATGATTGTTCTCCCAGCTGATGAATTGTTTTTATCGAGTAAACAAATTTTCCTAATCTTTCTGTTCAAGCGCCATCTAC,2.19 RPM ratio (pull-down/input)
2,GATGATTGTTCTCCCAGCTGATGAATTGATTACATCGAGTAAACAAATTTTCCTAATCTTTCTGTTCAAGCGCCATCTAC,1.58 RPM ratio (pull-down/input)
3,GATGATTGTTCTCCCAGCTGATGAATTTTTTTTATCGAGTAAACAAATTTTCCTAATCTTTCTGTTCAAGCGCCATCTAC,0.958 RPM ratio (pull-down/input)
4,GATGATTGTTCTCCCAGCTGATGAATTCGGCCTATCGAGTAAACAAATTTTCCTAATCTTTCTGTTCAAGCGCCATCTAC,0.817 RPM ratio (pull-down/input)
5,GATGATTGTTCTCCCAGCTGATGAATTTTTGGTATCGAGTAAACAAATTTTCCTAATCTTTCTGTTCAAGCGCCATCTAC,1.09 RPM ratio (pull-down/input)
6,GATGATTGTTCTCCCAGCTGATGAATTTCGCAGGTCGAGTAAACAAATTTTCCTAATCTTTCTGTTCAAGCGCCATCTAC,0.789 RPM ratio (pull-down/input)
7,GATGATTGTTCTCCCAGCTGATGAATTGCAGATGTCGAGTAAACAAATTTTCCTAATCTTTCTGTTCAAGCGCCATCTAC,1.27 RPM ratio (pull-down/input)
8,GATGATTGTTCTCCCAGCTGATGAATTGTCGTATTCGAGTAAACAAATTTTCCTAATCTTTCTGTTCAAGCGCCATCTAC,1.14 RPM ratio (pull-down/input)
9,GATGATTGTTCTCCCAGCTGATGAATTATTTGCGTCGAGTAAACAAATTTTCCTAATCTTTCTGTTCAAGCGCCATCTAC,1.66 RPM ratio (pull-down/input)
10,GATGATTGTTCTCCCAGCTGATGAATTGCTGTTATCGAGTAAACAAATTTTCCTAATCTTTCTGTTCAAGCGCCATCTAC,1.85 RPM ratio (pull-down/input)
11,GATGATTGTTCTCCCAGCTGATGAATTGTGTATTTCGAGTAAACAAATTTTCCTAATCTTTCTGTTCAAGCGCCATCTAC,1.75 RPM ratio (pull-down/input)
12,GATGATTGTTCTCCCAGCTGATGAATTACCGCGCTCGAGTAAACAAATTTTCCTAATCTTTCTGTTCAAGCGCCATCTAC,0.948 RPM ratio (pull-down/input)
13,GATGATTGTTCTCCCAGCTGATGAATTGTGCCTATCGAGTAAACAAATTTTCCTAATCTTTCTGTTCAAGCGCCATCTAC,1.09 RPM ratio (pull-down/input)
14,GATGATTGTTCTCCCAGCTGATGAATTCGGTACATCGAGTAAACAAATTTTCCTAATCTTTCTGTTCAAGCGCCATCTAC,0.991 RPM ratio (pull-down/input)
15,GATGATTGTTCTCCCAGCTGATGAATTGATGCACTCGAGTAAACAAATTTTCCTAATCTTTCTGTTCAAGCGCCATCTAC,1.72 RPM ratio (pull-down/input)
16,GATGATTGTTCTCCCAGCTGATGAATTGTCTTATTCGAGTAAACAAATTTTCCTAATCTTTCTGTTCAAGCGCCATCTAC,1.18 RPM ratio (pull-down/input)
17,GATGATTGTTCTCCCAGCTGATGAATTATTGTCATCGAGTAAACAAATTTTCCTAATCTTTCTGTTCAAGCGCCATCTAC,1.86 RPM ratio (pull-down/input)
18,GATGATTGTTCTCCCAGCTGATGAATTCCTAAAATCGAGTAAACAAATTTTCCTAATCTTTCTGTTCAAGCGCCATCTAC,0.966 RPM ratio (pull-down/input)
19,GATGATTGTTCTCCCAGCTGATGAATTTTCGCGATCGAGTAAACAAATTTTCCTAATCTTTCTGTTCAAGCGCCATCTAC,0.884 RPM ratio (pull-down/input)
20,GATGATTGTTCTCCCAGCTGATGAATTGATGATATCGAGTAAACAAATTTTCCTAATCTTTCTGTTCAAGCGCCATCTAC,1.21 RPM ratio (pull-down/input)
21,GATGATTGTTCTCCCAGCTGATGAATTAGAAAGGTCGAGTAAACAAATTTTCCTAATCTTTCTGTTCAAGCGCCATCTAC,0.826 RPM ratio (pull-down/input)
22,GATGATTGTTCTCCCAGCTGATGAATTCTTGGTTTCGAGTAAACAAATTTTCCTAATCTTTCTGTTCAAGCGCCATCTAC,0.962 RPM ratio (pull-down/input)
23,GATGATTGTTCTCCCAGCTGATGAATTCGTGTTTTCGAGTAAACAAATTTTCCTAATCTTTCTGTTCAAGCGCCATCTAC,2.29 RPM ratio (pull-down/input)
24,GATGATTGTTCTCCCAGCTGATGAATTTGTACGCTCGAGTAAACAAATTTTCCTAATCTTTCTGTTCAAGCGCCATCTAC,1.13 RPM ratio (pull-down/input)
